PubChem BioAssay (NCI)
The panel holds about 83,000 compounds, 20% with a hit somewhere; the sample as a whole holds those more often.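 Cell lines were cultured in 96-well plates, exposed to a single compound concentration, and assessed for percent growth 48 hours later.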 The source made the active and inactive calls. Rule for the calls: active = growth percent below 10; inactive = the rest.

system: HL-60(TB) leukemia; experiment: NCI-60 one-dose screen, 48 h (100 = growth as untreated, 0 = no growth, -100 = all killed); settings: 10 µM unless noted

Structure (SMILES)	growth
CCn1c(CN2CCN(Cc3ccccc3)CC2)nc2cc(NC(=O)c3cccs3)ccc21	-51.2% (active)
CCOc1ccc(Br)cc1/C=C(\C#N)c1ccc([N+](=O)[O-])cc1	91.6% (inactive)
COc1cc(C(=O)N/N=C/c2cc3cc(OCc4ccccc4)ccc3nc2OC)cc(OC)c1OC	98.9% (inactive)
Cc1ccc([N+](=O)[O-])cc1Br	80.6% (inactive)
CC(C)NC(=O)OCc1c(COC(=O)NC(C)C)c(-c2ccc(Cl)cc2)n2c1CCC2	43.9% (inactive)
CCOC(=O)c1c2c(n3ccc(NC(=O)CCN(CC)CC)cc13)C(=O)c1ncccc1C2=O	-48.5% (active)
COc1ccc(Nc2ncc(C(N)=O)c(NCCCNC(=O)C3CCC3)n2)cc1	46.6% (inactive)
COc1ccc(NC(=S)NNc2ccc(-c3ccc(OC)c(OC)c3)nn2)cc1	98.9% (inactive)
O=C1c2c(c3c4ccccc4[nH]c3c3ccc4ccccc4c23)C(=O)N1CCN1CCNCC1	43.6% (inactive)
NC(N)=NC(N)=NCCCc1ccccc1	55.7% [100 µM] (inactive)
COc1ccc(CNc2c3ccccc3nc3ccc(OC)cc23)cc1	-20.7% (active)
CCCCC[C@H]1C/C=C2/C(=O)C=C[C@@H]2C/C=C\CCCC(=O)O[C@@H](CCCCC)C/C=C2/C(=O)C=C[C@@H]2C/C=C\CCCC(=O)O1	-47.6% (active)
COc1ccc(-c2cc(C(=O)Nc3ccc(Br)cc3)nc3[nH]c(=O)sc23)cc1	25.5% (inactive)
CS(=O)(=O)c1ccc(C(=O)N/N=C/c2ccc3c(c2)OCO3)cc1	57% (inactive)
N#Cc1ccc(C(F)(F)F)nc1N1CCC(C(=O)Nc2ccc(Cl)cc2)CC1	70% (inactive)
COc1ccc(N2CCC(=S)NC2=S)cc1	99% (inactive)
CC[C@]1(O)CC2CN(CCc3c([nH]c4ccccc34)[C@@](C(=O)OC)(c3cc4c(cc3OC)N(C=O)[C@H]3[C@@](O)(C(=O)OC)[C@H](OC(C)=O)[C@]5(CC)C=CCN6CC[C@]43[C@@H]65)C2)C1 (stereo partly specified)	7.11% (active)
Cc1ccc(-c2cc(-c3nnc(SCC(=O)c4ccccc4)o3)c3ccccc3n2)cc1	103% (inactive)
CCOC(=O)c1c(Nc2nc3ccccc3s2)sc2c1CCC(=O)C2	58.7% (inactive)
CC(C)C1CCC(C)C(C2(C#N)C(N)=NC(N)=C2C#N)C1=O (stereo unspecified)	96.7% (inactive)
COc1ccc(-c2nn(-c3cccc(Cl)c3)cc2-c2cc(-c3ccc(Br)cc3)[nH]c(=O)c2C#N)cc1	101% (inactive)
COc1ccc(-c2cnc3ccnn3c2-c2cc(OC)c(OC)c(OC)c2)cc1	-22% (active)
COc1ccc2[nH]cc(-c3nc(-c4c[nH]c5c(Cl)nccc45)cs3)c2c1	36% (inactive)
CCOC(=O)c1[nH]c(C)c(C(C)=O)c1C	102% (inactive)
Cc1cc(Nc2ccc(F)cc2)nc(N2CCN(c3ccnc4cc(Cl)ccc34)CC2)n1	7.98% (active)
Nc1nc2c(c3cnccc13)C(c1ccc(Cl)c(Cl)c1)Cc1cnccc1-2 (stereo unspecified)	-16.5% (active)
